Pf growth 48h: Primary qHTS for delayed death inhibitors of the malarial parasite plastid, 48 hour incubation; P. falciparum luciferase growth in erythrocytes, 48 h; Potency, µM (series often up to 28.7 µM), usual class: inhibitors; hit rate 5.9% among 310,000; AID 504832, 2011
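Compounds are pin-transferred into medium, infected erythrocytes (2% hematocrit, 0.1% parasitemia final) are added, and plates sit one parasite generation at 37 C in 5% CO2. Detection reagent is then added and luminescence measured.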
NS1 inh: qHTS Assay for Inhibitors of Influenza NS1 Protein Function; Potency, µM (titrated, usually from 46.1 µM); hit rate 0.4% among 270,000; AID 2326, 2010; calls by dose curve; note: actives are rising curves; nearly all actives have a fitted effect of over 50% in size
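Compounds were scored for reversing the slow growth caused by influenza A NS1 in S. cerevisiae, measured by optical density at 600 nm. Assay medium contained 2% galactose at pH 6.0; NS1-free yeast of the same strain were the positive control.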
Cycloheximide cs: Cycloheximide Counterscreen for Small Molecule Inhibitors of Shiga Toxin. cell reporter, cycloheximide protein synthesis inhibition counterscreen. max response, %. hit rate 12% among 300,000. AID 2314, 2010; in the data active = max response mostly above about 13%, no sharp cut-off; inactive = mostly below about 14%; note: read at 38.3 µM for the half of the compounds with a filed dose
Shiga toxin inh: A qHTS for Small Molecule Inhibitors of Shiga Toxin. inhibition, % at 38.7 µM. AID 2315, 2010. hit rate 9.2% among 290,000. Vero cells, Shiga toxin protein synthesis inhibition reporter; in the data active = inhibition mostly above about 28%, no sharp cut-off; inactive = mostly below about 43%
Pf growth 96h: Primary qHTS for delayed death inhibitors of the malarial parasite plastid, 96 hour incubation; P. falciparum luciferase reporter growth, 96 h; Potency, µM (highest dose often 28.7 µM), usual class: inhibitors; hit rate 6.9% among 320,000
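Delayed-death screen, second-generation endpoint: infected erythrocytes, 2% hematocrit, 0.05% parasitemia final; 96 hours at 37 C, 5% CO2; luciferase detection reagent; luminescence decrease equals reduced growth.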
Each line names hits and unclear results; the compound was inactive in the other large screens. This is a sample that favours compounds with a hit; in the whole collection about 21% have one here. Unless noted, calls come from the whole dose curve; as a rule, active = well fitted inhibition curve with a large enough effect; inconclusive = small, poorly fitted or top-dose-only effect, or another doubt; inactive = no such curve, though single readings can be large or run the other way.

Fc1ccc2[nH]c3c(c2c1)CN(C(=S)NCc1ccccc1)CC3	Pf growth 48h inconclusive
CC(=O)/C(N=Nc1c(C)n(C)n(-c2ccccc2)c1=O)=C(\C)O	none (no result: NS1 inh)
COc1cc(/C=N/N2C(=O)C3C4C=CC(CC4)C3C2=O)ccc1O (centres undefined)	Shiga toxin inh 57, Pf growth 96h inconclusive (no result: NS1 inh)
Cc1ccc(-n2nc(C)c3c(C)c(CCC(=O)NC(C)c4ccccc4)c(C)nc32)cc1 (centres undefined)	Pf growth 96h 9.3µM (no result: Pf growth 48h)
COCCCN1CC(=O)N2C(c3cccc(OC)c3)c3[nH]c4ccccc4c3C[C@H]2C1=O (some centres undefined)	Pf growth 48h inconclusive, Pf growth 96h inconclusive
CCOc1ccc(/C(O)=C2/C(=O)C(=O)N(CCN(CC)CC)C2c2cccs2)cc1 (centres undefined)	Cycloheximide cs 43, Shiga toxin inh 51
COc1nc(C)nc2c1sc1nc3c(cc12)COC(C)(C)C3	Cycloheximide cs 34 (no result: Pf growth 48h)
CC(C)N(C(=O)CSc1nnnn1C1CCCC1)C(C)C	NS1 inh inconclusive
CCN(CC)S(=O)(=O)c1ccc(N2CCOCC2)c(NC(=O)c2cnccn2)c1	Pf growth 48h 8.28µM, Pf growth 96h 11.7µM
CC(=O)Nc1cc(NC(C)=O)cc(C(=O)OCC(=O)c2ccc3c(c2)OCO3)c1	none (no result: NS1 inh, Cycloheximide cs, Shiga toxin inh)
CC1(C(=O)OCC(=O)Nc2ccccc2Cl)CC1(Cl)Cl (centres undefined)	Cycloheximide cs 18, Shiga toxin inh 62
COc1ccccc1N1CCN(C(=O)CC2NC3CCCCC3NC2=O)CC1 (centres undefined)	none
NC(=O)c1ccccc1NC(=O)COc1ccc2c(c1)OCO2	Cycloheximide cs 29, Shiga toxin inh 85, Pf growth 96h inconclusive
COc1ccc(S(=O)(=O)N2CCOCC2)cc1NC(=O)c1c(-c2ccccc2)noc1C	Pf growth 48h inconclusive, Pf growth 96h 10µM (no result: NS1 inh, Cycloheximide cs, Shiga toxin inh)
O=C(Nc1cccnc1)c1cc(-c2ccccc2)on1	none
Cc1cc(C(C)(C)CC(C)(C)C)ccc1OCCOCC[N+](C)(C)Cc1ccccc1	Pf growth 48h 1.7µM, Pf growth 96h 0.47µM (no result: NS1 inh, Cycloheximide cs, Shiga toxin inh)
O=C(Nc1ccc(OC(F)(F)F)cc1)N1CCN(c2ccnc3cc(Cl)ccc23)CC1	Pf growth 48h inconclusive, Pf growth 96h inconclusive
CC1=C/C(=N\NC(=O)c2ccccc2)CC1	Cycloheximide cs 43, Shiga toxin inh active
COc1ccc(-c2noc(-c3ccccc3-c3ccccc3)n2)cc1	Pf growth 96h inconclusive
CC(C)N(Cc1cnn(C)c1)Cc1nc(-c2ccc(Cl)cc2)no1	none
Clc1ccc(-c2csc(Nc3cccnc3)n2)cc1	none
CCOc1ccc(NC(=O)c2ccc(CN3CCc4ccccc4C3)cc2)cc1	Pf growth 96h 5.22µM
CCc1ccc(/C=C\C(=O)N2CCc3ccccc3C2)cc1	Cycloheximide cs 13.1, Shiga toxin inh 42.5
Cc1ccc(C2N(C)c3ccccc3-c3nc4ccccc4n32)o1 (centres undefined)	Pf growth 96h 3.7µM (no result: Pf growth 48h)
CN1C(=O)N(C)c2ccc(Br)c3cccc1c23	none
C#CCOCCOCCOCCNc1nc(N2CCOCC2)nc(N2CCN(C(=O)[C@H](Cc3cc4ccccc4[nH]3)n3cc([C@@H](N)C(C)CC)nn3)CC2)n1 (some centres undefined)	Pf growth 48h inconclusive, Pf growth 96h 2.9µM
CCOC(=O)c1ccc(NC(=O)C2C3CCCCC32)cc1 (centres undefined)	Cycloheximide cs 42.8, Shiga toxin inh 103.3
CCN(CC(=O)Nc1ccccc1OC)CC(=O)Nc1ccccc1C(F)(F)F	Pf growth 48h inconclusive (no result: NS1 inh)
Nc1cccc(/C=C/c2ccncc2)c1	Cycloheximide cs 20, Shiga toxin inh 59
COc1ccccc1NC(=O)c1ccc(CN2CCOCC2)cc1	Pf growth 96h inconclusive
COc1ccccc1NC(=O)CCc1nnc2ccc(N3CCCCC3)nn12	Pf growth 96h 4.1µM
Cc1nnsc1S(=O)c1ccc(F)cc1 (centres undefined)	Pf growth 96h inconclusive
COc1ccc(/C=N/Nc2nc(-c3ccc(C)cc3)c(NC(C)=O)s2)cc1	Pf growth 48h 2.3µM, Pf growth 96h 4.7µM
O=C(NCC1CCCN1S(=O)(=O)c1cccs1)C(=O)Nc1cccc(F)c1 (centres undefined)	Pf growth 48h inconclusive (no result: NS1 inh, Cycloheximide cs, Shiga toxin inh)
CCOc1ccccc1N(C)C(=O)c1sc2ncn(CC(=O)N3CCCCC3C)c(=O)c2c1C (centres undefined)	Pf growth 48h inconclusive
Cc1ccc(NC2CC(=O)N(CCc3ccccc3)C2=O)cc1 (centres undefined)	Cycloheximide cs 18 (no result: Pf growth 48h)
COc1ccc2nc(SCC(N)=O)cc(C)c2c1	none
CN(C(=O)COC(=O)c1ccc(Cl)s1)C1(C#N)CCCCC1	none (no result: NS1 inh, Cycloheximide cs, Shiga toxin inh)
CC(C)n1nnnc1SCC(=O)Nc1ccc2c(c1)OCO2	Cycloheximide cs 26.4, Shiga toxin inh 69.8, Pf growth 96h inconclusive
CC(C)C[C@H]1CN=C(Nc2ccccc2)N1CC1CCC1	none
COCC(C)n1c(SCC(=O)NC(=O)Nc2ccc3c(c2)OCCO3)nc2ccccc2c1=O (centres undefined)	Pf growth 48h 11.7µM, Cycloheximide cs 33.4, Shiga toxin inh 64.9, Pf growth 96h inconclusive
O=C(NCCN1CCCCC1)c1cc(COc2c(F)cccc2F)on1	Pf growth 48h inconclusive, Pf growth 96h inconclusive
Cc1cc(C)n(C(=O)Cn2nc([N+](=O)[O-])cc2C)n1	none (no result: NS1 inh)
COc1ccc(-c2cc([C@H]3[C@@H]4C=CCC[C@@]4(C)C(=O)N3Cc3ccccc3)ccc2F)cc1OC	Pf growth 48h inconclusive, Pf growth 96h inconclusive
NC(N)=N/N=C/c1cn(-c2ccccc2)nc1-c1cccs1	Pf growth 48h 2.62µM, Pf growth 96h 0.522µM (no result: NS1 inh)
COCCN1C(=O)C(=O)/C(=C(/O)c2ccc(OCC(C)C)cc2)C1c1cccnc1 (centres undefined)	none (no result: Pf growth 48h, Cycloheximide cs, Shiga toxin inh, Pf growth 96h)
CC1(c2ccccc2)NC(=O)N(N)C1=O (centres undefined)	none
O=C(Nc1nc(-c2ccccc2)cs1)c1cccnc1	none (no result: Pf growth 96h)
Cc1ccc(S(=O)(=O)NC(=O)Nc2ncn[nH]2)cc1	none (no result: Pf growth 48h, Cycloheximide cs, Shiga toxin inh, Pf growth 96h)
C=C1/C(=C\C=C2/CCC[C@]3(C)[C@@H]([C@H](C)CCCC(C)(C)O)CC[C@@H]23)C[C@@H](O)C[C@@H]1O	none (no result: NS1 inh)
COc1cc(NC(=O)c2cc3nc(C)cc(C)n3n2)c(OC)cc1Cl	Cycloheximide cs 53, Shiga toxin inh 62
CC(C)(C)c1ccc(C(=O)c2c[nH]c(C(=O)O)c2)cc1	Cycloheximide cs 29 (no result: NS1 inh)
Cc1ccc(NC(=O)C2CCN(C(=O)NC3CCCCC3)CC2)cc1Cl	none
CCOC(=O)c1ccccc1NC(=O)CSc1nc(N)cc(=O)[nH]1	none
O=C(NCc1ccon1)c1ccc(OC2CCN(CCc3ccccc3)CC2)cc1	none
CC(C)CNC(=O)Nc1ccc(F)c(Cl)c1	Cycloheximide cs 26.1, Pf growth 96h inconclusive
O=C(Nc1nc2ccccc2n1Cc1ccccc1)c1ccco1	Pf growth 48h 13.1µM, NS1 inh inconclusive, Cycloheximide cs 25.7 (no result: Pf growth 96h)
COc1ccccc1Nc1ncnc2c1c(C)c(C)n2CCO	Cycloheximide cs 42, Shiga toxin inh 61
O=S(=O)(/C=C/c1ccccc1)N1CCN(Cc2ccccc2)CC1	none
O=C(CCC1COc2ccccc2O1)NCC1COc2ccccc2O1 (centres undefined)	none (no result: Pf growth 96h)
Cn1c(=S)[nH]c2c(c1=O)C(C)(C)Cc1ccccc1-2	Pf growth 96h 3.3µM (no result: NS1 inh)
Cc1ccc(-n2nnnc2-c2ccccc2)cc1	none (no result: NS1 inh)
COCCNC(=O)C(=O)N/N=C(\C)CC(=O)Nc1cccnc1	Cycloheximide cs 13
CNCCCOc1ccc2c(c1)CCC2	Pf growth 48h inconclusive, Cycloheximide cs 21
O=C(Cc1ccc(Cl)cc1)NNC(=O)c1cnccn1	Pf growth 48h inconclusive
O=C(CSCc1ccc(Cl)cc1)N/N=C/c1ccc(Cl)cc1Cl	Pf growth 96h inconclusive
